Among the data in PubChem BioAssay (Tox21) are Potency values, retold here.

Inconclusive results are not listed. Active and inactive are the calls of the source. Unless noted, calls follow the shape of the full dose curve.

The nature of test [1]: Nuclear factor erythroid 2-related factor 2/antioxidant responsive element (Nrf2/ARE) small molecule agonists: qHTS cell viability counter screen in human keratinocytes (AID 1919968; active = well fitted curve in the direction sought with a large enough effect in the repeat runs; an effect the other way counts as inactive or inconclusive; also: nearly all actives have a fitted effect of over 55% in size). The method, boiled down:
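Measured as CellTiter-Fluor fluorescence, this readout tracks cytotoxicity in the same wells as the ARE-luciferase screen. HaCaT reporter cells (1,500/well) received compounds after a 5 h pre-incubation and were exposed for 23 h.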

The nature of test [2]: Nuclear factor erythroid 2-related factor 2/antioxidant responsive element (Nrf2/ARE) small molecule agonists: luciferase reporter gene qHTS assay in human keratinocytes (AID 1919969). Also: nearly all actives have a fitted effect of over 35% in size. Also: potency is read from the fitted curve at half-maximal effect.
The target in test [3] is Gonadotropin-releasing hormone receptor (Homo sapiens) (UniProt P30968). The experiment in a line: Human gonadotropin-releasing hormone receptor (GnRHR) small molecule agonists, calcium flux assay in GnRHR-HEK293 cells (AID 1920063). Also: nearly all actives have a fitted effect of over 35% in size. The procedure, abridged:
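Fluorescence kinetics (480 nm excitation, 540 nm emission; 3 min, 1 s steps) report calcium mobilisation in human GnRHR-HEK293 cells in agonist mode. Dye incubation: 1 h, 37 C.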

Test [4] deals with KiSS-1 receptor (Homo sapiens) (UniProt Q969F8). The experiment in a line: Human kisspeptin (KISS1R) small molecule agonists, calcium flux assay in KISS1R-HEK293 cells (AID 1920064; active = well fitted curve in the direction sought with a large enough effect in the repeat runs; an effect the other way counts as inactive or inconclusive). The procedure, abridged:
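Measures KISS1R agonism through calcium-sensitive dye fluorescence in stably transfected HEK293 cells, read for 3 min after pin-tool compound delivery; 15-point titrations in triplicate.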
For orientation: Calcium assays in cells follow changes in intracellular calcium, usually with a dye or a luminescent sensor.

A short description of test [5]: G protein-coupled receptor (GPCR) small molecule agonists, calcium flux assay: HEK293 wild type cell line counter screen (AID 1920065). The procedure, abridged:
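Readout: fluorescence at 480 nm excitation/540 nm emission, sampled at 1 s intervals for 3 min. Cells had been cultured 18 h, then dye-loaded 1 h at 37 C before compound or ATP addition.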

A short description of test [6]: p53 small molecule agonists, cell-based qHTS assay with human liver microsomes: qHTS cell viability counter screen (AID 1963579). Also: nearly all actives have a fitted effect of over 45% in size. The procedure, abridged: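 p53RE-bla cells, 4,000/well, dosed 5 hours after plating, with human liver microsomes (0.5 mg/mL final) plus NADPH (0.5 mg/mL final), 16 hours at 37 C. Viability read as CellTiter-Glo luminescence after 30 min at room temperature.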
In general terms: Quantitative high-throughput screening tests each substance at several concentrations.

Test [7] is described as follows: p53 small molecule agonists, cell-based qHTS assay with rat liver microsomes: qHTS cell viability counter screen (AID 1963580). Also: nearly all actives have a fitted effect of over 45% in size. The procedure, abridged: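 In HCT-116 cells carrying a p53 response element-bla reporter, compounds were metabolically activated in situ by rat liver microsomes with NADPH over 16 h. Cell ATP content then served as the cytotoxicity measure.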

Test [8] in a line: p53 small molecule agonists, cell-based qHTS assay (AID 1963582; active = well fitted activation curve with a large enough effect in the signal ratio in the repeat runs, not every such curve was filed as active; the % refers to the signal ratio). The method, boiled down: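 Compounds are pin-transferred in DMSO onto p53RE-bla cells and incubated 16 h at 37 C. The B/G FRET beta-lactamase substrate is then applied for 2 h at RT and fluorescence recorded.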
Test [9] deals with 5-hydroxytryptamine receptor 2A (Homo sapiens) (UniProt P28223). The experiment in a line: 5-hydroxytryptamine receptor 2A (HTR2A) small molecule antagonists, cell-based qHTS assay (AID 1963586). Also: nearly all actives have a fitted effect of over 45% in size. The method, boiled down: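 Antagonist-mode intracellular calcium assay: DOI (4 nM) added after 5 min compound pre-incubation at room temperature to dye-loaded HTR2A-CHO cells. Fluorescence followed for 3 min, sampled every second.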

Test [10] shares this target. In words: 5-hydroxytryptamine receptor 2A (HTR2A) small molecule agonists, cell-based qHTS assay (AID 1963587). Also: nearly all actives have a fitted effect of over 30% in size. The method, boiled down: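 HTR2A-CHO cells, plated 18 h at 37 C/5% CO2, dye-loaded 1 h at 37 C; compounds in DMSO added by pin tool (agonist mode). Intracellular calcium flux read as kinetic fluorescence on FDSS over 2 min at 1 s intervals.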
Test [11] deals with Muscarinic acetylcholine receptor M1 (Homo sapiens) (UniProt P11229). In words: Cholinergic receptor muscarinic 1 (CHRM1) small molecule antagonists, cell-based qHTS assay (AID 1963588). Also: nearly all actives have a fitted effect of over 40% in size. The procedure, abridged: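 CHRM1-CHO calcium-flux assay, antagonist mode. Cells were seeded 18 h, dye-loaded 1 h at 37 C and given compound for 5 min at RT, then acetylcholine was added at 50nM. FDSS fluorescence was read 3 min; 15 concentrations, three runs.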

Test [12] has the same target. In words: Cholinergic receptor muscarinic 1 (CHRM1) small molecule agonists, cell-based qHTS assay (AID 1963589). Also: nearly all actives have a fitted effect of over 35% in size. The procedure, abridged:
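Each compound was tested at 15 concentrations across three independent runs on dye-loaded CHO cells stably expressing human CHRM1, reading intracellular calcium fluorescence kinetically at 1 sec intervals.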

The nature of test [13]: cAMP Responsive Elements (CRE) small molecule agonists, cell-based qHTS assay (AID 1963590). The procedure, abridged: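 Cell line: CRE-bla HEK 293T; medium DMEM/10% dialyzed FBS/0.1 mM NEAA/1 mM pyruvate/25 mM HEPES; 3 h compound exposure; beta-lactamase FRET readout after 2 h substrate loading at RT.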
Test [14] is described as follows: cAMP Responsive Elements (CRE) small molecule antagonists, cell-based qHTS assay (AID 1963591; active = well fitted inhibition curve with a large enough effect in the signal ratio in the repeat runs, not every such curve was filed as active; the % refers to the signal ratio). The method, boiled down: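 Inhibition of NKH477-driven (0.25 uM final) CRE-beta-lactamase signal in HEK293T cells, 3 h compound exposure at 37 °C, detected by FRET substrate fluorescence.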
In test [15] the target is Beta-2 adrenergic receptor (Homo sapiens) (UniProt P07550). In words: Adrenergic beta2 receptor (ADRB2) small molecule antagonists, cell-based qHTS assay (AID 1963592). Also: series mostly up to about 92 µM; nearly all actives have a fitted effect of over 50% in size. The procedure, abridged: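 Cells (CHO, stable ADRB2 overexpression) incubated 18-20hr at 37C; compounds added from DMSO; agonist mix (1nM isoproterenol, 100uM IBMX, 25uM Ro-20-1724) added; 0.5hr RT; d2-cAMP and anti-cAMP-cryptate added; 1hr RT; 665/615 nm read.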

The target is the same in test [16]. In words: Adrenergic beta2 receptor (ADRB2) small molecule agonists, cell-based qHTS assay (AID 1963593).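 Also: CHO cells stably overexpressing human ADRB2.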 The method, boiled down:
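CHO cells stably over-expressing ADRB2 were plated overnight at 37C, then dosed with compounds plus a stimulation mix containing 100uM IBMX and 25uM Ro-20-1724 for 0.5hr at room temperature. cAMP was measured by HTRF competition, 1hr.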

Test [17] concerns the target D(2) dopamine receptor (Homo sapiens) (UniProt P14416). In words: Dopamine D2 receptor (DRD2) small molecule agonists, cell-based qHTS assay (AID 1963594). Also: nearly all actives have a fitted effect of over 35% in size. The method, boiled down: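 HEK293 cells stably expressing DRD2 were cultured 24 h at 37 C, then given Ro20-1724 (0.1 mM final) and compounds for 10 min at room temperature. NKH477 (200nM) was then added for 30 min. cAMP was read by HTRF.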

Test [18] has the same target. The experiment in a line: Dopamine D2 receptor (DRD2) small molecule antagonists, cell-based qHTS assay (AID 1963595; active = well fitted inhibition curve with a large enough effect in the signal ratio in the repeat runs, with a control signal flat; the % refers to the signal ratio). The method, boiled down: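 Readout: HTRF cAMP, cAMP-d2 competing with cellular cAMP for anti-cAMP cryptate, read after 1 h. Cells: DRD2-HEK293. Conditions: 0.1 mM Ro20-1724, 12 nM quinpirole, 200 nM NKH477, 30 min RT.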
Test [19] can be described thus: p53 small molecule agonists, cell-based qHTS assay: qHTS cell viability counter screen (AID 1963581). Also: nearly all actives have a fitted effect of over 45% in size. The method, boiled down: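 In the same plates used for the p53 bla reporter, HCT-116 cells given compounds for 16 h at 37 C received CellTiter-Glo; luminescence was recorded 30 min later at room temperature.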

Gonadotropin-releasing hormone receptor (Homo sapiens), sequence (P30968 whole entry, looked up): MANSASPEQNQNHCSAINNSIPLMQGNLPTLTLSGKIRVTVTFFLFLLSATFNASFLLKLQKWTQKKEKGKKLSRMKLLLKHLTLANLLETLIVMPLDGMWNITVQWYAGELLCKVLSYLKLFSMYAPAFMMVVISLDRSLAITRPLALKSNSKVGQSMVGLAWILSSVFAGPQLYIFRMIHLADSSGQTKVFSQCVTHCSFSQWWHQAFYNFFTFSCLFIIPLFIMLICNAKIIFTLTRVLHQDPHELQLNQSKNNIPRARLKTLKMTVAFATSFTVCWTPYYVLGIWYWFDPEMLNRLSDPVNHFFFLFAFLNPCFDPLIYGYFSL
Beta-2 adrenergic receptor (Homo sapiens), sequence (P07550 whole entry, looked up): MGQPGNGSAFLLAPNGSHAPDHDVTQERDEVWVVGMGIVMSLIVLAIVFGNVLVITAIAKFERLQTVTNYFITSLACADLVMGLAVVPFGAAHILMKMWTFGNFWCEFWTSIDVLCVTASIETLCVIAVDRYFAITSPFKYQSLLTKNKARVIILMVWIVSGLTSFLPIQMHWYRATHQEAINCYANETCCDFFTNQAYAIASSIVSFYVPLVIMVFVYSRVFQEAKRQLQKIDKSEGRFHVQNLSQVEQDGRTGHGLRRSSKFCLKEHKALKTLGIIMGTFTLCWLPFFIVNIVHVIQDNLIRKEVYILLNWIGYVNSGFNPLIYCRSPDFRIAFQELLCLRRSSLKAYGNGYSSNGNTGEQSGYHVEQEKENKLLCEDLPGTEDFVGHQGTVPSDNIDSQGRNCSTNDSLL
D(2) dopamine receptor (Homo sapiens), sequence (P14416 whole entry, looked up): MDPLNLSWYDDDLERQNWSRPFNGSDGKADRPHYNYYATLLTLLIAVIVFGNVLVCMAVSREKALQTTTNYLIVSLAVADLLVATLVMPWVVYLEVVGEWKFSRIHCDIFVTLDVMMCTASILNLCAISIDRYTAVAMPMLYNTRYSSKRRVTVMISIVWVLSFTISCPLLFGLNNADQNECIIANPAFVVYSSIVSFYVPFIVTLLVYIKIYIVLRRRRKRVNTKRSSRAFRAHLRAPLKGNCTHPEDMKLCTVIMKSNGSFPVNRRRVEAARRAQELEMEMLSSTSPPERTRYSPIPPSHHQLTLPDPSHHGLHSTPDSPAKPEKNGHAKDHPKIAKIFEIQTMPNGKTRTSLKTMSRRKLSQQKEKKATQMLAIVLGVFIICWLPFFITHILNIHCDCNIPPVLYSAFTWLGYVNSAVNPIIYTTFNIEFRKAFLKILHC
KiSS-1 receptor (Homo sapiens), sequence (Q969F8 whole entry, looked up): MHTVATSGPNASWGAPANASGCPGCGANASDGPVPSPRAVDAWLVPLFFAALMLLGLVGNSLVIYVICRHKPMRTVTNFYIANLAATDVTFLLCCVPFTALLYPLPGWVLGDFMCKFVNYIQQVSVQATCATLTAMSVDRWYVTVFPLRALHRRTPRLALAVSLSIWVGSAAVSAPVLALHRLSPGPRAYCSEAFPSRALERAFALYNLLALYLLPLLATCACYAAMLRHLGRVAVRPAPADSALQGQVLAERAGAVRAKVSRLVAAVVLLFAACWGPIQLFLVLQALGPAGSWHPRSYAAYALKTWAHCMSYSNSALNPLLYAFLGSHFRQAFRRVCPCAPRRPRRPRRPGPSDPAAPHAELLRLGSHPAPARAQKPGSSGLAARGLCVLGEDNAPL
5-hydroxytryptamine receptor 2A (Homo sapiens), sequence (P28223 whole entry, looked up): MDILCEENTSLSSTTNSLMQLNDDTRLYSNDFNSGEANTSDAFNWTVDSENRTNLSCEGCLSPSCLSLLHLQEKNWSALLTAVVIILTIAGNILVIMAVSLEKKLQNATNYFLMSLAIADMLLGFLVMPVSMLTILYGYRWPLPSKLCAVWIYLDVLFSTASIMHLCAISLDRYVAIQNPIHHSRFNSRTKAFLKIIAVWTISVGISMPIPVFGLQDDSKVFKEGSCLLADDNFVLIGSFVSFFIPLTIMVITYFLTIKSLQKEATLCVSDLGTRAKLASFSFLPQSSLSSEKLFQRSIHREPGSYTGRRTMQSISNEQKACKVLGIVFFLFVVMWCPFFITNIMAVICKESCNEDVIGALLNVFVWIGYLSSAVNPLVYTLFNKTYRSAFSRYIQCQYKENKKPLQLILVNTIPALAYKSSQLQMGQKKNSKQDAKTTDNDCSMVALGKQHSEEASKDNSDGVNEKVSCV
Muscarinic acetylcholine receptor M1 (Homo sapiens), sequence (P11229 whole entry, looked up): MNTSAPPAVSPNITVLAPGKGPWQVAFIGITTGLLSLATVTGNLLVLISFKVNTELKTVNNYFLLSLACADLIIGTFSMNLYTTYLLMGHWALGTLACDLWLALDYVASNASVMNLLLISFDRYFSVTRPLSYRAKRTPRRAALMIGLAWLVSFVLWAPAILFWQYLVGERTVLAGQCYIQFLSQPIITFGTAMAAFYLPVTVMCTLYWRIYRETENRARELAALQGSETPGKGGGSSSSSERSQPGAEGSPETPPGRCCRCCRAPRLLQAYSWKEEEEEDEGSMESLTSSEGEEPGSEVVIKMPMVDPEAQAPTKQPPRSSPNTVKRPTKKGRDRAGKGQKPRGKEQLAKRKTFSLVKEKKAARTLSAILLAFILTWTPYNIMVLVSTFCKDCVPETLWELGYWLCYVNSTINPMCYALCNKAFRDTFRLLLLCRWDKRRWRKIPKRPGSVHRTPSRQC

For `CNC(=O)O/N=C(\C)SC`, the Potency entry in test [1], in [2], in [3], in test [4], in test [5] and in test [6] was “inactive” each time. The Potency result in test [7], in test [8], in test [9], in test [10], in [11] and in test [12] was “inactive” each time. Further, the Potency entry in test [13], in test [14], in test [15], in test [16], in test [17] and in [18] was “inactive” in each case.

`Cc1ccc(C)c2ccccc12`: the Potency entry in test [1], in [2], in test [3], in test [4], in test [5] and in test [6] was “inactive” throughout. Moreover, the Potency result in [7], in test [19], in test [10], in test [11], in [12] and in test [13] was “inactive” in each case. For the same compound, the Potency entry in test [14], in [16] and in test [17] was “inactive” throughout.

On to `O=[N+]([O-])c1cc(Cl)c(Cl)cc1Cl`, for which the Potency result in test [1], in [2], in test [3], in test [4], in [5] and in test [6] was “inactive” each time. The Potency entry in test [7], in test [19], in test [9], in [12], in [13] and in test [14] was “inactive” in each case. The Potency result in [15] and in [18] was “inactive” each time.

Regarding `CC[N+]1(CCOC(=O)C(O)(c2ccccc2)c2ccccc2)CCCCC1`, the Potency result in test [1], in test [2], in [3], in test [4], in test [5] and in [6] was “inactive” in each case. For the same compound, the Potency result in [7], in test [19], in test [13], in [14], in [15] and in [17] was “inactive” throughout. In test [18], the Potency entry is “inactive”.

With `O=C(O)C(Br)(Br)Br`, the Potency result in [1], in test [2], in test [3], in test [4], in [5] and in test [6] was “inactive” each time. In addition, the Potency entry in test [7], in [9], in test [10], in [11], in test [12] and in [13] was “inactive” throughout. For the same compound, the Potency entry in test [14], in test [15], in test [16], in [17] and in test [18] was “inactive” each time.

`c1ccc(Nc2ccc(Nc3ccccc3)cc2)cc1`: the Potency result in test [1], in test [3], in [4], in [5], in [6] and in test [7] was “inactive” each time. Moreover, the Potency result in test [19], in test [13], in test [15] and in test [18] was “inactive” each time. In addition, the Potency in [2] is 27.2 µM (active).

On to `CN1C(=O)COc2c(C(=O)NC3CN4CCC3CC4)cc(Cl)cc21` (stereo not drawn), for which the Potency entry in test [1], in test [2], in test [3], in [4], in test [5] and in test [6] was “inactive” throughout. Also, the Potency result in test [7], in test [19], in test [13], in [14], in test [15] and in [17] was “inactive” in each case. The Potency entry in test [18] is “inactive”.

As to `COP(N)(=S)OC`, the Potency result in test [1], in [2], in test [3], in test [4], in [5] and in test [6] was “inactive” each time. Moreover, the Potency result in test [7], in [8], in test [10], in [11], in test [12] and in test [13] was “inactive” throughout. Also, the Potency entry in test [14], in test [15] and in test [17] was “inactive” in each case.

For `C=CC(=O)NCNC(=O)C=C`, the Potency entry in test [1], in test [3], in [4], in test [5], in test [9] and in [10] was “inactive” each time. For the same compound, the Potency entry in test [11], in test [12], in test [13], in [15] and in test [17] was “inactive” throughout. In addition, the Potency in [2] is 61.1 µM (active).
